Experimental findings from PubChem BioAssay AID926 (National Center for Advancing Translational Sciences (NCATS), 2007) are described below.

Out of some 73,000 compounds screened, about 350 (0.48%) were called active. Roughly 17% stayed inconclusive and do not appear here. The call rests on the fitted dose curve; in most records, active means well fitted activation curve with a large enough effect in the main read-out, with a control signal flat (not every such curve was filed as active); inconclusive means small, poorly fitted or top-dose-only effect, or a change in a side signal; inactive means no such curve, though single readings can be large or run the other way; reference of the percent scale not stated here. What follows is part of a selection rich in actives, with near analogues and random picks from the rest.

A short description of assay [1]: qHTS Assay for Agonists of the Thyroid Stimulating Hormone Receptor. The following applies: HEK293-CNG-TSHR cells, membrane potential dye, cAMP; measured here: parental cells max response. From the text: (§1) NIH Chemical Genomics Center [NCGC]
(§2) NIH Molecular Libraries Screening Centers Network [MLSCN]
(§3) PI Name: Dr. Marvin Gershengorn, NIH
(§4) Thyroid Stimulating Hormone Receptor
(§5) TSH is an alpha/beta heterodimeric glycoprotein hormone secreted from the anterior pituitary gland which belongs to the glycoprotein hormone family. The actions of TSH are mediated by a seven-transmembrane receptor, which upon TSH binding couples preferentially to the G-alpha (s) protein (Gs), resulting in activation of adenylate cyclase and increase in cyclic adenosine 3', 5' monophosphate (cAMP). The TSH receptor (THSR) is mainly expressed in thyroid follicular cells and regulates their growth and function. Recombinant TSH is used to activate TSHR in patients with thyroid cancer receiving thyroid hormone suppression therapy and to screen for residual tumor after surgery, but it is expensive and must be administered intramuscularly. An orally active small molecule TSHR agonist would serve as an invaluable research tool for studying TSHR pharmacology and physiology, and would have multiple advantages in therapeutic settings. However, no selective small molecule agonist of the TSH receptor exists, and no small molecule screen for TSHR agonists has ever been reported.
(§6) This cell based assay utilized a cyclic nucleotide gated ion channel (CNG) as a biosensor for cAMP induction by potential TSHR agonists.
(§7) HEK 293 cells stably expressing the TSHR as well as a modified CNG were purchased from BD biosciences. Stimulation of cAMP production causes the CNG to open and subsequent membrane depolarization to occur. A fluorescent membrane potential dye (BD biosciences) was utilized to detect cAMP stimulation in TSHR cells.
(§8) The cells were maintained in DMEM medium (Invitrogen) containing 10 % FBS (Hyclone), 100 units/ml Penicillin, 100 ug/ml Streptomycin (Invitrogen), and 250 ug/ml Geneticin (Invitrogen) and 1 ug/ml Puromycin (Invitrogen) at 37C in 5% CO2. HEK 293 cells expressing CNG but without TSHR (parental cells) were used in concert to control for compounds signaling through endogenous receptors and targets of HEK 293 cells.
(§9) NCGC Assay Protocol Summary:
(§10) High Throughput Screening. Freshly passaged cells (TSHR or parental) were dispensed into 1536-well assay plates at 4 ul/well in DMEM containing phenol red (Invitrogen), 10% FCS (Hyclone), and 100 units/ml Penicillin, 100 ug/ml Streptomycin (Invitrogen) and incubated at 37 C with 5% CO2 for 20 to 36 hrs before the robotic screening. The screen was initiated by addition of 4 ul/well membrane potential dye containing 100 uM RO 20-1724 (Sigma Aldrich), followed by 60 min incubation at room temperature to allow for dye equilibration across the cell membrane. 23 nl/well compound or control was then added to the assay plates, which were incubated for additional 30 min before reading a Envision fluorescence plate reader (Perkin Elmer) in bottom-read mode for fluorescence intensity (emission at 590 nm).
(§11) Keywords: Thyroid-stimulating hormone TSH, TSHR, TSHR agonist, quantitative high throughput screening, qHTS, HTS, probe identification, CNG, cAMP, cyclic nucleotide gated ion channel PubChem
(In general: In qHTS, concentration-response curves come from the screen itself.)

The target of assay [2] is Thyrotropin receptor (Homo sapiens) (UniProt P16473). The description is as above. The following applies: HEK293-CNG-TSHR cells (CNG channel as cAMP sensor), membrane potential dye, cAMP; series mostly up to 57.1 µM.
Source text: as §1, §2, §3, §4, §5, §6, §7, §8, §9, §10, §11
Potency means the concentration at half of the fitted maximal effect.

Chain of Thyrotropin receptor (Homo sapiens) (P16473 whole entry, looked up): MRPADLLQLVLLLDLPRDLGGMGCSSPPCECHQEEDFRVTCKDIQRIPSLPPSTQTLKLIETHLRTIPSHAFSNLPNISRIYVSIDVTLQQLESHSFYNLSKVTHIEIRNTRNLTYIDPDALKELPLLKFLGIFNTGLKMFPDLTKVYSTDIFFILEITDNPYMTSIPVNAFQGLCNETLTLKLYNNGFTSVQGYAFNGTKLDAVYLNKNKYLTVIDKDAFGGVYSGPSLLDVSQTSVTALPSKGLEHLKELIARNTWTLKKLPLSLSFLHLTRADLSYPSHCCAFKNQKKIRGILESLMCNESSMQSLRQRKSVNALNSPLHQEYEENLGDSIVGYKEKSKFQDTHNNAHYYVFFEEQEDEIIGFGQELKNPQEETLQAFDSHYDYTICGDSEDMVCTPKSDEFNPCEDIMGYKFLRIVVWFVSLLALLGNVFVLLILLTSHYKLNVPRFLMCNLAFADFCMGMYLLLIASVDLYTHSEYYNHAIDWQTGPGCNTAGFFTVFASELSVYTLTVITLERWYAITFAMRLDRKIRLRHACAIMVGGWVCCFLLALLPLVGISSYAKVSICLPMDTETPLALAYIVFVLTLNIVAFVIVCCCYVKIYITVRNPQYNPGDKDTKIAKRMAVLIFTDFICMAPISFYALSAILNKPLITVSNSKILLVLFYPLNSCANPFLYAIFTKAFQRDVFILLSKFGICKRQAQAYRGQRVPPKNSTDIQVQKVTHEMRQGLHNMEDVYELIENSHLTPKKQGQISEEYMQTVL

For the molecule `OC(COc1cccc(OCC(O)CN2CCCC2)c1)CN1CCCC1` (stereo not drawn), the results for the activation in assay [1] and in assay [2] were -1.83% and -1.13% [at 11.4 µM] (inactive), respectively.
For the molecule `O=C(Cn1cc2c(n1)CCCCC2)NCCN1CCOCC1`, the activation in assay [1] amounted to 1.85%. Further, in assay [2], the Potency entry is “inactive”.
On the same counts, the results for `CC(C)(C)[Si](OCC[C@@H]1C[C@@]1(C)[C@@H](NP(=O)(c1ccccc1)c1ccccc1)c1ccccc1)(c1ccccc1)c1ccccc1` are 13.3% and “inactive”.
Consider `CO[C@H]1COC(=O)CCC[C@@H](C)[C@H](OC)COC(=O)[C@@H](C)NC(=O)C/C=C\[C@@H]1C`, for which the activation in assay [1] was 4.76%; in assay [2], 0.571% [at 11.4 µM] (inactive).
Take `Cc1ccc2nc(-c3ccccc3)cc(C(=O)O)c2c1`: the activation in assay [1] came to -5.12%. The Potency entry in assay [2] is “inactive”.
On to `C/C(CCN1CCCCc2nc(C)c(C)cc21)=N\O[C@@H](C)c1cn([C@@H]2COC[C@@H]2O)nn1`, for which the activation in assay [1] is 6.27%; in assay [2], 4.59% [at 11.4 µM] (inactive).
As for `Cc1nc2cnc(N3CCNCC3)nc2n(CCc2ccccc2)c1=O`, the activation in assay [1] is 9.57%. Also, in assay [2], the Potency result is “inactive”.
In the case of `COC(=O)c1ccc(/C=N\n2c(C)nnc2C)cc1`, in assay [1], the activation came out at 10.1%. In addition, the Potency entry in assay [2] is “inactive”.
`CCc1ccccc1NC(=O)c1cccs1`: in assay [1], the activation stood at -1.56%. Besides, in assay [2], the Potency entry was “inactive”.
Turning to `Cc1ccc(C(=O)Nc2nnc(-c3ccncc3)s2)o1`, the activation in assay [1] stood at -13.3%. In assay [2], the Potency result was “inactive”.
On to `CC(C)(C)c1ccc(NC(=O)NCc2ccco2)cc1`, for which the activation in assay [1] was 3.69%. Further, the Potency in assay [2] is 3.98 µM (active).
Consider `O=C(O)[C@@H](O)Cc1ccccn1`, for which the activation in assay [1] was 4.67%; in assay [2] it was -3.52% [at 11.4 µM] (inactive).
Regarding `O=C(O)c1ccc(Cl)c(S(=O)(=O)Nc2ccccc2Cl)c1`, the activation in assay [1] is 5.29%. The Potency entry in assay [2] is “inactive”.
With `N[C@H](C(=O)O)c1ccc(C(=O)O)c(O)c1`, the activation in assay [1] was determined as -2.63%. Further, the Potency entry in assay [2] is “inactive”.
In the case of `BrC1C(Br)C(Br)C(Br)C(Br)C1Br` (stereo not drawn), in assay [1], the activation was 2.31%. For the same molecule, the Potency result in assay [2] was “inactive”.
For the molecule `CC(C)[C@@H](OCc1ccccc1)[C@H](C)/C=N\OC[C@@H](C)[C@H](OCc1ccccc1)C(C)C`, the activation in assay [1] is 2.03%; in assay [2], 1.85% [at 11.4 µM] (inactive).
`O=C(Nc1ncccn1)c1cccs1`: the activation in assay [1] amounted to 2.1%. The Potency result in assay [2] is “inactive”.
`CN1CCN(Cc2c(O)ccc3c2oc(=O)c2ccccc23)CC1`: in assay [1], the activation was 13.2%. Besides, the Potency result in assay [2] was “inactive”.
For `COC(=O)C(C(=O)OC)[C@@H]1CCCC(=O)C1`, the activation in assay [1] was 4.23%; in assay [2] it was -9.31% [at 11.4 µM] (inactive).
As to `OC(CCl)CCl`, in assay [1], the activation worked out at 12.9%. Moreover, in assay [2], the Potency result is “inactive”.
Regarding `Cc1cccc(C(=O)O)c1`, the activation in assay [1] was found to be 12.6%. Further, the Potency entry in assay [2] is “inactive”.
Regarding `Cc1ccc2oc(=O)c3cnn(CC(=O)N4CCN(c5ccccn5)CC4)c3c2c1`, the activation in assay [1] came out at 4.94%. The Potency result in assay [2] is “inactive”.
`O=C(O)COc1nsnc1N1CCOCC1`: in assay [1], the activation was -10.1%. Moreover, in assay [2], the Potency entry is “inactive”.
For `CN1CCN(Cc2nc3c(c(=O)n(C)c(=O)n3C)n2Cc2cccc3ccccc23)CC1`, in assay [1], the activation was determined as 2.12%. Further, the Potency result in assay [2] was “inactive”.
`Cn1cccc1C(=O)N1CCC[C@@]2(CCN(Cc3nccs3)C2)C1`: the activation in assay [1] stood at 1.41%. In addition, the Potency result in assay [2] is “inactive”.
On to `O=C(CCCn1c(=O)oc2ccccc21)Nc1cccnc1`, for which, in assay [1], the activation amounted to -4.73%. The Potency result in assay [2] was “inactive”.
As for `CSc1ccc(Cl)c(C(=O)OCC(=O)N2CC(C)OC(C)C2)c1` (stereo not drawn), the activation in assay [1] is 6.62%. In addition, the Potency entry in assay [2] was “inactive”.
Regarding `COc1cccc([C@H]2Oc3ccc(OC)cc3/C(=N\OCC[C@@H]3C=C[C@H](OC(C)=O)[C@H](COC(C)=O)O3)[C@@H]2O)c1`, the activation in assay [1] was 1.81%; in assay [2] it was 9.23% [at 11.4 µM] (inactive).
For the molecule `Cc1c2c(nc3ccccc13)-c1cccc(=O)n1C2`, the activation in assay [1] was -3.79%. In addition, in assay [2], the Potency entry was “inactive”.
With `Cc1cc(C)cc(C#CC2C=CC(Oc3ccc(C4CCCC4)cc3)C(CO)O2)c1` (stereo not drawn), the activation in assay [1] was 16.7%; in assay [2], 5.07% [at 11.4 µM] (inactive).
For `CCNCCCNCCCNCCCNCC`, the activation in assay [1] amounted to -2.31%. Further, the Potency result in assay [2] was “inactive”.
For the molecule `COc1ccc(O)c(C=Nc2cc(C)on2)c1`, the activation in assay [1] is -5.94%. Also, the Potency entry in assay [2] is “inactive”.
For `CCNC(=S)NCC` the same measures were -3.45% and “inactive”.
Regarding `CC(=O)OCC1OC(C#Cc2ccccc2Cl)C=CC1OC(C)=O` (stereo not drawn), the activation in assay [1] was -0.512%; in assay [2], 0.546% [at 11.4 µM] (inactive).
In the case of `CC(=O)Nc1cc2ccc(OC(C)=O)cc2oc1=O`, in assay [1], the activation amounted to -10.5%. For the same molecule, the Potency entry in assay [2] was “inactive”.
As for `O=C(COC(=O)C12CC3CC(CC(C3)C1)C2)NCc1ccco1`, the activation in assay [1] came out at -8.57%. Also, the Potency in assay [2] was 0.794 µM (active).
As for `CO/N=C\[C@@H](C)[C@H](OCc1ccccc1)C(C)C`, the activation in assay [1] was -0.643%; in assay [2] it was 16.8% [at 11.4 µM] (inactive).
As to `CCOC(=O)N/N=C1/C[C@@H](O)[C@@H](O)[C@@H]2[C@@H]3C(=O)N(CC)C(=O)[C@H]3CC[C@H]12`, the activation in assay [1] was 2.56%; in assay [2] it was 5.56% [at 11.4 µM] (inactive).
`CN1CCCc2cc(C#N)c(=O)[nH]c21`: the activation in assay [1] is 7.1%; in assay [2], 4.78% [at 11.4 µM] (inactive).
